Compounds without any hit were thinned out: in the full panel of roughly 79,000, 15% have a hit. No stated cut-off is given here; in the data, active means growth inhibition above about 70%; inactive means the rest.
Key:
[1] = NCI Yeast Anticancer Drug Screen. Data for the rad50 strain (AID 155);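 further: 0% = growth of vehicle-only cultures of the same strain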; details: S. cerevisiae rad50 strain growth inhibition; at 50.0 µM; stronger effect = higher value
Summary of the method: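 DNA repair mutant yeast, compound exposure, growth read-out; inhibition is taken relative to vehicle.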

[2] = NCI Yeast Anticancer Drug Screen. Data for the mec2-1 strain (AID 157); details: S. cerevisiae mec2-1 strain, at 50.0 µM, stronger effect = higher value
Summary of the method: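 mec2-1 yeast strain, carrying an alteration in DNA damage repair or cell cycle control, was exposed to compounds; growth inhibition was measured relative to vehicle-treated controls.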

[3] = NCI Yeast Anticancer Drug Screen. Data for the sgs1 mgt1 strain (AID 161);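 further: 0% = growth of cultures given vehicle only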; details: S. cerevisiae sgs1 mgt1 strain, at 50.0 µM, stronger effect = higher value
Summary of the method: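 Growth of a repair-deficient yeast mutant was monitored after compound treatment and expressed as inhibition relative to vehicle-treated cultures.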

[4] = NCI Yeast Anticancer Drug Screen. Data for the cln2 rad14 strain (AID 165);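 further: 0% = growth equal to vehicle treated cultures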; details: S. cerevisiae cln2 rad14 strain, at 50.0 µM, stronger effect = higher value
Summary of the method: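 Yeast carrying cln2 and rad14 alterations (cell cycle control and DNA damage repair) were exposed to compounds. Growth inhibition was measured against vehicle-treated controls.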

[5] = NCI Yeast Anticancer Drug Screen. Data for the bub3 strain (AID 167); details: S. cerevisiae bub3 mutant strain, at 50.0 µM, stronger effect = higher value
Summary of the method: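 In this screen, a yeast mutant lacking normal mitotic checkpoint function is challenged with compound. Relative growth versus vehicle gives the inhibition value.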

[6] = NCI Yeast Anticancer Drug Screen. Data for the mlh1 rad18 strain (AID 175); details: S. cerevisiae mlh1 rad18 strain growth inhibition; at 50.0 µM; stronger effect = higher value
Summary of the method: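 Growth inhibition of the yeast strain was measured after compound exposure and expressed relative to vehicle-treated controls. The strain carries defined defects in DNA damage repair.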

Measured: growth inhibition

CCOc1ccccc1C(=O)Nc1cc(Cl)ccc1Cl
inactive: [1] 6.8% | [2] -18.1% | [3] -7.45% | [4] -4.8% | [5] -15.1% | [6] 2.85%

NNC(=O)C(=O)N/N=C1\CCC(=O)CC1C(=O)CCC(=O)Nc1ccc(Cl)cc1 (stereo unspecified)
inactive: [1] 10.3% | [2] 1.05% | [3] -16.6% | [4] -9.35% | [5] -0.8% | [6] -17.5%

Cc1c(O)c2ccc3ccccc3c2oc1=O
inactive: [1] 5.4% | [2] 5.75% | [3] -7.05% | [4] -37.4% | [5] -47.4% | [6] -6.4%

N#CC(N)(C(=O)C(=O)NCCCNC(=O)C(=O)C(N)(C#N)c1ccc(Cl)cc1)c1ccc(Cl)cc1 (stereo unspecified)
inactive: [1] -37% | [2] -1.45% | [3] -32.4% | [4] -18.6% | [5] -35.1% | [6] -28.7%

Cc1cc(C(=O)N/N=C/c2cc(Cl)cc(Cl)c2O)c2cc(Br)ccc2n1
inactive: [1] 61.5% | [2] 25.4% | [3] 54% | [4] 15.9% | [5] -0.2% | [6] 45%

Cn1c(=O)c2c(ncn2CCNC(c2ccccc2)c2cccc(Cl)c2)n(C)c1=O (stereo unspecified)
inactive: [1] 6% | [2] -8.05% | [3] 4.35% | [4] -8.3% | [5] 0.8% | [6] 12.8%

CCOC(=O)c1ccc(NC(=O)/C=C/C(=O)O)cc1
inactive: [1] -20.2% | [2] -17.9% | [3] -2.9% | [4] -3.3% | [5] -9.7% | [6] -15.3%

Clc1cccc(Cl)c1/C=N/N1CCN(/N=C/c2c(Cl)cccc2Cl)CC1
inactive: [1] 18.9% | [2] 10.1% | [3] 17.9% | [4] 6.45% | [5] -4.1% | [6] 0.7%

COc1ccc(/C=[N+](\[O-])[C@H](COCc2ccccc2)c2ccccc2)cc1
inactive: [1] 18.4% | [2] -18.3% | [3] 0.05% | [4] -1.6% | [5] 6.6% | [6] 4.3%

CC12CC3OC3CC1CCC1C2CCC2(C)C1CCC21OCCO1 (stereo unspecified)
inactive: [1] 16% | [2] -32.7% | [3] 3.6% | [4] 3.15% | [5] 23.1% | [6] 22.6%

NC(CSS(=O)(=O)O)=NCC1CC2CCC1C2 (stereo unspecified)
inactive: [1] 3.25% | [2] 6.2% | [3] -3.85% | [4] 6.95% | [5] 4.4% | [6] 12.3%

COc1ccc(C(C)c2cc3c(cc2OCC(=O)O)OCO3)cc1OC (stereo unspecified)
inactive: [1] -7.65% | [2] -10.2% | [3] -6.85% | [4] -4.8% | [5] -0.2% | [6] -3.2%

CCCCc1c(O)c(N=NC(N)=S)c2ccccc2c1O
inactive: [1] 14.9% | [2] 8.45% | [3] 36.8% | [4] -22.1% | [5] 32.6% | [6] 43.5%

O=S(O)CCCCSSCC(O)CO (stereo unspecified)
inactive: [1] 22.5% | [2] 9.65% | [3] 15.2% | [4] 63.5% | [5] 24.1% | [6] 13.7%

Cc1nc(Nc2ccc([N+](=O)[O-])cc2)sc1C(=O)/C=C/c1ccc(N(C)C)cc1
inactive: [1] 5.1% | [2] -6.85% | [3] 5.6% | [4] 16.2% | [5] 18.6% | [6] -1.1%

Cc1ccc(-n2c(C)n[nH]c2=O)cc1
inactive: [1] -10.7% | [2] -18% | [3] -9.8% | [4] 8% | [5] -4.3% | [6] 3.2%

CCOCCOC(=O)c1ccc(C(C)C)cc1
inactive: [1] 4.9% | [2] 1.75% | [3] 7.8% | [4] -12.8% | [5] 5.25% | [6] 3.5%

CCOC(=O)CCc1ccc(NC(=O)/C=C/c2ccc([N+](=O)[O-])o2)cc1
inactive: [1] 55% | [2] 29.1% | [3] 56.3% | [4] 53.8% | [5] 34.8% | [6] 36.7%

S=C(Cl)Sc1ccc(-c2ccc(SC(=S)Cl)cc2)cc1
inactive: [1] 2.7% | [2] -2.5% | [3] -10.4% | [4] -5.6% | [5] 6.1% | [6] -7.9%

Cc1nc(N)[nH]c(=O)c1-n1nnc2ccccc2c1=O
inactive: [1] 0.15% | [2] 17.1% | [3] 14.1% | [4] -2.1% | [5] 0.9% | [6] -4.1%

CC1(C)CC(C)(O)N(CCc2ccccc2)C(=S)N1 (stereo unspecified)
inactive: [1] -6.55% | [2] 2.7% | [3] 8.8% | [4] -17.1% | [5] 5.15% | [6] 2.45%

Cc1cc(C)c(S(=O)(=O)c2cccs2)c(C)c1
inactive: [1] -7% | [2] -10.2% | [3] -8.25% | [4] -6.45% | [5] 5.25% | [6] -2.8%

COc1cc(CNC(=O)CCCCCCCCCCSSCCCCCCCCCCC(=O)NCc2ccc(O)c(OC)c2)ccc1O
inactive: [1] -20.4% | [2] -32.8% | [3] -22.9% | [4] 5.9% | [5] -13.3% | [6] -24.8%

O=NNc1ccc(Sc2ccccc2)cn1
inactive: [1] 6.8% | [2] -9.2% | [3] -3.75% | [4] -8.55% | [5] -31.6% | [6] 10.6%

Cc1[nH]n(-c2nc(-c3ccccc3)cc(=O)[nH]2)c(=O)c1CCO
inactive: [1] -11.8% | [2] -31.5% | [3] -25.9% | [4] 10.8% | [5] -7.1% | [6] -13.2%

O=C(O)c1ccc(NC(=S)NC(=O)c2cccc([N+](=O)[O-])c2)cc1
inactive: [1] 5.55% | [2] 16% | [3] 16% | [4] 16.8% | [5] 23.6% | [6] 23.6%

O=C(CCS(=O)(=O)CCC(=O)c1cccs1)c1cccs1
inactive: [1] 4.2% | [2] 10.3% | [3] 1.9% | [4] -4.15% | [5] -3.55% | [6] 15.6%

O=C1C(O)=C(c2ccccc2)C(=O)N1Cc1ccccc1
inactive: [1] 7.25% | [2] -4.7% | [3] 4.55% | [4] -39% | [5] 3.4% | [6] -6.6%

C=CCNC(=S)NNC(=O)c1ccncc1
inactive: [1] -19.8% | [2] -10.3% | [3] -21.6% | [4] -82.8% | [5] 2.4% | [6] -23.8%

CCC1CN2CCc3cc(OC)c(OC)cc3C2CC1C#N (stereo unspecified)
inactive: [1] 15.4% | [2] 9.2% | [3] 23.8% | [4] 21.1% | [5] 12.1% | [6] 23.1%

O=[N+]([O-])c1cc(Br)ccc1N1CCCCC1
inactive: [1] -3.15% | [2] -3.55% | [3] 2.25% | [4] -18.1% | [5] 17.9% | [6] -20.8%

CCC(C(O)C(C)C)[N+](=O)[O-] (stereo unspecified)
inactive: [1] 14.2% | [2] 1.45% | [3] 6.35% | [4] -6.5% | [5] 0.05% | [6] 3.3%

O=C(O)C(O)(O)C(=O)O
inactive: [1] -2.9% | [2] -11.2% | [3] -12.6% | [4] 22.6% | [5] 5.8% | [6] -4.05%

C=CC(O)C1OC2OC(C)(C)OC2C2OC(C)(C)OC12 (stereo unspecified)
inactive: [1] -2.75% | [2] 13.2% | [3] 2.7% | [4] -32.8% | [5] 21.4% | [6] 5.45%

CCC(C(N)=O)C(C)(C)C (stereo unspecified)
inactive: [1] -0.15% | [2] -12.2% | [3] -4.7% | [4] 7.3% | [5] 12.3% | [6] -1.2%

O=C(NI1OC(=O)c2ccccc21)c1ccc(Cl)cc1
inactive: [1] -9% | [2] 6.05% | [3] -38% | [4] -17.5% | [5] -33.6% | [6] -5.6%

C[n+]1cccc(NC(=O)COc2ccc(Cl)c(Cl)c2)c1
inactive: [1] 15.3% | [2] 3.95% | [3] -5.4% | [4] -18% | [5] -1.75% | [6] 21.5%

CN(C)CC(=O)c1c[nH]c(=O)[nH]c1=O
inactive: [1] 11.3% | [2] -49.1% | [3] -13.4% | [4] -63.2% | [5] -1.65% | [6] -8.55%

CCN(CC)CCCNc1cccc2nc(Cl)ccc12
inactive: [1] 12.1% | [2] 18.6% | [3] 37.2% | [4] 24.5% | [5] 2.65% | [6] 9.25%

Cc1ccc(S(=O)(=O)NCCC(=O)O)cc1
inactive: [1] -1.75% | [2] -11.1% | [3] -9.65% | [4] -9.3% | [5] -3.3% | [6] -4.85%

COc1cc2c3c(c1OC)-c1cc4c(cc1CC3(C#N)N(C(=O)c1ccccc1)CC2)OCO4 (stereo unspecified)
inactive: [1] 3.5% | [2] 8.05% | [3] -29.2% | [4] -5.35% | [5] 15.1% | [6] 26.1%
